Source: PubChem (The Scripps Research Institute Molecular Screening Center)
FBW7 activator: human FBW7 E3 ligase activation, primary screen. AlphaScreen FBW7–phospho-cyclin E peptide binding, activator screen. normalized activity (activation), % at 26.1 µM. Q969H0. 650,000 tested, 0.13% active; in the data active means normalized activity above about 1.9%;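 further: purified mutant Fbw7 with reduced substrate affinity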
Target sequence (Q969H0 whole entry, looked up): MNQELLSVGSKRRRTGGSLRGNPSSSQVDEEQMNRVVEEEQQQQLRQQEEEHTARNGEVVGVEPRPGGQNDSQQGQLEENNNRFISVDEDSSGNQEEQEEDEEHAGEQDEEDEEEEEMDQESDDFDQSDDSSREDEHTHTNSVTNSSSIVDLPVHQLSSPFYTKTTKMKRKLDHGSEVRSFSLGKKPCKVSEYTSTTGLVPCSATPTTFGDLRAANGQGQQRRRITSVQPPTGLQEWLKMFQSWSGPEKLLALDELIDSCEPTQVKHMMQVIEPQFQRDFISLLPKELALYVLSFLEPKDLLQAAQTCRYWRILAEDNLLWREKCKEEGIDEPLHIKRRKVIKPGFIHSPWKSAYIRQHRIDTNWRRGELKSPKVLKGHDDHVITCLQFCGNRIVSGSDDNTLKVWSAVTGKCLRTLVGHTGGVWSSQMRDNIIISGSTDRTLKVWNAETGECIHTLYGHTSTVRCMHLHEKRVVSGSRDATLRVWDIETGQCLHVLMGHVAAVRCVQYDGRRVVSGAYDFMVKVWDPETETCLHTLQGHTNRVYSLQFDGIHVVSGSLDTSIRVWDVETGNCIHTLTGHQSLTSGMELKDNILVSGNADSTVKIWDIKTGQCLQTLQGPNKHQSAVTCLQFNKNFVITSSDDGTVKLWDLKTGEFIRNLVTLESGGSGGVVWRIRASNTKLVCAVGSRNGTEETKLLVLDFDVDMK
TEAD-YAP block: TEAD-YAP interaction inhibition | inhibition, % at 9.12 µM | AID 1259422 | 640,000 tested, 1.4% active | HEK-TIYL cells, TEAD-Gal4/YAP UAS-luciferase luminescence; in the data active means inhibition above about 32%;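 further: 0% = median of test compound wells and 100% = reference inhibitor wells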
GPR151 activ: activates the human receptor GPR151. AID 1508602. 650,000 tested, 1% active. PathHunter beta-arrestin GPR151 cells, luminescence. activation, % at 11.2 µM; in the data active means activation above about 4.9%;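 further: 0% = median of compound wells and 100% = cells with positive control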
MITF primary: human MITF inhibition, primary screen; O75030; AlphaScreen MITF homodimerization, bead proximity signal; inhibition, % at 2.6 µM; 650,000 tested, 0.91% active; in the data active means inhibition above about 50%;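 further: 0% = vehicle wells with protein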
* marks the source's active call; other numbers are inactive results; . = no result shown. In the library only some 3.5% were active in any assay of this set; here they are far more common.

SMILES	FBW7 activator	TEAD-YAP block	GPR151 activ	MITF primary
CC1CC(C)CN(C(=O)c2cccc(Cl)c2)C1 (configuration not stated)	0	-4	2	-1
COCCOC(=O)C1=C(C)Nc2ccc(C)cc2S1	0	4	0	17
CC(=O)Nc1ccc(Nc2nc(NCCCN3CCCC3=O)nc3c2ncn3-c2ccsc2)cc1	0	40*	-1	14
COc1cccc(C(=O)Nc2ccc(Oc3ccc4c(c3)C(=O)NC4=O)cc2)c1	0	51*	-1	7
CN(C)CCCN1C(=O)C(=O)/C(=C(\O)c2ccccc2)C1c1ccncc1 (configuration not stated)	0	-7	1	7
CC[C@@]1(O)C(=O)OCc2c1cc1n(c2=O)Cc2cc3cc(O)ccc3nc2-1	0	84*	-1	12
CCOc1cc(/C=N/Nc2ccc(S(=O)(=O)O)cc2)ccc1O	0	18	0	47
Cc1ncc(CO)c(/C=N/NC(=O)CCCOc2ccc(Cl)cc2Cl)c1O	0	55*	1	9
Cc1ccc(C(=O)c2cc([N+](=O)[O-])ccc2N2CCOCC2)c(C)c1	0	62*	-1	15
Cc1ccc(N2C(=O)C(Cl)=C(Nc3cccc(O)c3)C2=O)c(C)c1	1	36*	-1	32
COc1cc(C=C2C(=O)NC(=O)NC2=O)ccc1OC(=O)c1cccc2ccccc12	0	-17	-1	1
Cc1ccc(-c2nc(-c3ccccn3)no2)cc1Cl	0	84*	-11	-1
Cc1cn2c(nc3c2c(=O)n(Cc2ccccc2F)c(=O)n3C)[nH]1	0	-1	1	-5
O=C(NCCc1ccccc1)c1ccc(OC2CCN(C(=O)c3cscn3)CC2)cc1	0	64*	1	10
O=C(N/N=C/c1ccc(O)cc1O)c1cccc(NC(=O)c2ccccc2F)c1	0	40*	0	10
CCC(C)C(=O)Nc1nc2c(s1)C(=O)CC(C(=O)NCc1ccc(F)cc1F)C2 (configuration not stated)	0	-9	0	-9
O=C(Nc1cccc(O)c1)c1noc2c1CCc1ccccc1-2	0	87*	-5	9
Cc1nc(NC(=O)c2ccc([N+](=O)[O-])cc2)ccc1Br	0	-1	4	-6
O=c1cc(O)cc(/C=C/c2ccc(O)c(O)c2)o1	0	-5	1	86*
CCCCN(C)c1nnc(NC(=O)NCc2ccccc2)s1	0	58*	3	1
O=C(OCC(=O)N1CCN(Cc2ccccc2)CC1)c1cc(O)c(O)c(O)c1	0	-11	-1	84*
O=C1CSC(c2ccc(Cl)c(Cl)c2)N1c1ccc2ccccc2c1 (configuration not stated)	0	-6	1	6
C=CCNc1ncnc2scc(-c3ccccc3)c12	0	38*	1	2
N#Cc1c(/N=c2\oc3ccccc3cc2C(=O)Nc2ccccc2F)sc2c1CCCC2	0	-2	0	10
O=C1NC(=S)NC(=O)C1=Cc1cn(-c2ccccc2)nc1-c1cccs1	0	-11	-1	75*
SMILES	FBW7 activator	TEAD-YAP block	GPR151 activ	MITF primary
CS(=O)(=O)N(CC(=O)Nc1ccc(OCc2ccccc2)cc1)C1CCCCC1	0	9	0	15
COc1ccc(S(=O)(=O)N2CCC(C(=O)Nc3ccc(C)cc3C(=O)c3ccccc3)CC2)cc1	0	12	1	-2
Cc1ncn(-c2ccc(Nc3nccc(-c4ccc(C#N)c(NC(C)C)c4)n3)cc2)n1	0	48*	0	1
Cc1cc(C)nc(Nc2ccc(Nc3ccccc3)cc2)n1	0	33*	-2	7
COc1ccc(-c2nc(Nc3ccc(NC(C)=O)cc3)c3ncn(-c4ccsc4)c3n2)cn1	0	51*	3	9
Cc1ccc(NC(=O)c2cc(S(=O)(=O)N3CCOCC3)ccc2F)cc1C	0	-2	1	4
CCOc1cc(C(Nc2ccccn2)c2ccc3cccnc3c2O)ccc1OC (configuration not stated)	0	89*	1	31
N#Cc1cc(Oc2cccc3ccccc23)nc2ccccc12	0	-4	-2	-5
COc1ccccc1CNC(=O)c1ccc2cncc(-c3ccccc3)c2n1	0	65*	0	11
COc1cccc(-n2cc(C(=O)NC3CC3)c3ccccc3c2=O)c1	0	-6	0	2
O=C(NCCC1=CCCCC1)c1ccc2c(=O)n(C3CCCCC3)c(SCc3cccc([N+](=O)[O-])c3)nc2c1	0	4	-1	14
O=[N+]([O-])c1cccnc1N/N=C/c1ccccc1O	0	47*	-2	14
CC(C)CNS(=O)(=O)c1ccc(CCC(=O)N2CCN(c3ccc(F)cc3)CC2)cc1	0	40*	0	1
CO[C@@H]1COC(=O)[C@H](C)NC(=O)C/C=C/C(C)[C@H](NS(=O)(=O)c2ccc(C)cc2)COC(=O)[C@H](C)NC(=O)C/C=C/[C@H]1C (some centres not stated)	0	.	1	-5
CCOc1ccc(C(c2sc3nc(C)nn3c2O)N2CCCCC2)cc1 (configuration not stated)	1	3	-1	11
O=C(O)c1ccc2c(c1)NC(=O)C(CS(=O)(=O)Cc1cccc(Br)c1)N2 (configuration not stated)	0	5	-1	9
CCc1ccccc1Nc1nc(N)nc(Cn2nnc(-c3ccccc3)n2)n1	0	39*	0	12
Cn1c(-c2ccccc2)cnc1NC(=O)c1ccccc1	0	57*	-1	4
CC(=O)N(C)C1CC(C)(C)NC(C)(C)C1	0	3	-1	0
CC(C)n1c(=O)c2ccccc2n(Cc2nc(-c3ccccc3Cl)no2)c1=O	0	-9	1	-8
CCCCC(C(=O)O)N1C(=O)/C(=C\c2ccc(C)o2)SC1=S (configuration not stated)	-1	7	0	26
COc1cc2c(cc1OC)C(C(=O)O)C(c1cc(Br)ccc1F)N(C)C2=O (configuration not stated)	0	-10	2	-16
C=CCn1c(=NC(=O)c2ccco2)sc2cccc(OC)c21	0	8	0	15
CC(=O)Oc1c(Br)cc(/C=C2\N=C(c3ccc(F)cc3)OC2=O)cc1Br	0	0	-1	5
O=C(/C=C/Nc1ccc(F)cc1Br)c1ccccc1	0	86*	-4	6
O=C(O)CC1c2ccccc2CCN1S(=O)(=O)c1ccccc1 (configuration not stated)	0	11	1	-1
Cc1ccc(C)c(Nc2nc(NCc3ccco3)nc3nccnc23)c1	0	-1	-2	0
O=C1N[C@@H](COCc2ccccc2)C(=O)N2CCN(C(=O)Oc3ccc(Cl)cc3)C[C@H]12	0	2	2	-7
